# KDM5B inh: blocks human KDM5B histone demethylase activity. KDM5B demethylase, FDH-coupled NADH fluorescence (FDH is formaldehyde dehydrogenase). Q9UGL1. Potency, µM (series often up to 57.7 µM), most hits filed as inhibitors. actives 2.6% (n = 220,000). AID 1347165; also: potency is read from the fitted curve at half-maximal effect; 0% is about no effect; nearly all actives have a fitted effect of over 70% in size
#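 Inhibition is measured as reduced NADH fluorescence generation from FDH coupling to formaldehyde release. Truncated KDM5BΔAP at 200 nM final acts on H3K4me3 peptide (12.5 µM in substrate mix) in pH 7.5 HEPES buffer with Tween-20, 30 min, room temperature.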
# SNCA expr inh: SNCA gene expression inhibition; HEK-293 SNCA-luciferase knock-in, luminescence, 24 h; Potency, µM (doses to about 57.2 µM), for inactives: at the top dose activity change, negative = inhibition, usual class: inhibitors; actives 0.17% (n = 140,000); AID 1671194;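 also: potency is read from the fitted curve at half-maximal effect; plate controls were DMSO cells for no effect and cell-free wells for full effect; nearly all actives have a fitted effect of over 45% in size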
# IP6K1 inh: IP6K1 kinase inhibition; Q92551; IP6K1 kinase, ADP-Glo luminescence, 2 h; stronger effect = lower value; activity change, % (series mostly up to about 58 µM); actives 0.81% (n = 140,000); AID 1645851; in the data active = activity change below about -25%; also: % is scaled to controls: 0 for no effect and ±100 for the full control effect
# Target sequence (Q92551 whole entry, looked up): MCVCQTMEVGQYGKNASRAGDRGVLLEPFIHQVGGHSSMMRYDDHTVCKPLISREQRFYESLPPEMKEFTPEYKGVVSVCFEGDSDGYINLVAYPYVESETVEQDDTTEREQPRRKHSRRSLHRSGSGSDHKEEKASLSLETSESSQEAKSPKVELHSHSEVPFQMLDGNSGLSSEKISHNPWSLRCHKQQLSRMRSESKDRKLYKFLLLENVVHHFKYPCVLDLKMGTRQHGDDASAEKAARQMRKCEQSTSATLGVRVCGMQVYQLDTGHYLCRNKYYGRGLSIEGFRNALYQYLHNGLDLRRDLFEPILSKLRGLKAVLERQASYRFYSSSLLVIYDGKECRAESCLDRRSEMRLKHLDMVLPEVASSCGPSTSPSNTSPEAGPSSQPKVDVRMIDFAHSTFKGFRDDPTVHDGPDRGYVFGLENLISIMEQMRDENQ
#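 ADP-Glo luminescence measures ADP made by human IP6K1 during a 2 h RT reaction with ATP/IP6 (mix at 1.3 mM/130 uM); top library doses 57.5 and 19.1 uM final.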
# HEK293 viab: reduces viability of HEK-293 SNCA reporter cells. HEK-293-SNCA-luc viability, GF-AFC fluorescence, 24 h. Potency, µM (series often up to 57.1 µM), for the others: at the top dose activity change, negative = cytotoxicity, hits mostly cytotoxic. actives 0.12% (n = 150,000);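 also: potency is read from the fitted curve at half-maximal effect; 0% = DMSO-treated cells and -100% = medium-only wells without cells; nearly all actives have a fitted effect of over 30% in size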
#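 HEK-293-SNCA-luc cells (1500/well) plated 24 h, then exposed 24 h to a dilution series; GF-AFC added 30 min at 37C, fluorescence 405/540 nm; normalised to medium-only and DMSO wells, Hill fit.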
# * hit, by the source's call; i = inactive; ? = inconclusive; · = no result given; [ ] = dose if it differs, or a comment. An excerpt weighted towards active compounds, which were near 2.9% of everything screened. Unless noted, calls follow the shape of the dose curve; as a rule, active = well fitted curve in the direction sought with a large enough effect; inconclusive = small, poorly fitted or top-dose-only effect, or another doubt; inactive = no such curve, though single readings can be large; an effect the other way counts as inactive or inconclusive.
SMILES,KDM5B inh,SNCA expr inh,IP6K1 inh,HEK293 viab
S=C(NN=C1CCC(c2ccccc2)CC1)NC1CCCCC1 (centres undefined),i,·,·,·
COc1ccc(-n2cc(CN3CCCC(O)C3)c(-c3cccc(F)c3)n2)cc1 (centres undefined),22.4µM*,66.8%,-1.2,?
O=C(Cc1c[nH]c2ccccc12)Nc1cc(S(=O)(=O)N2CCOCC2)ccc1N1CCCC1,i,·,·,·
Cc1cc(C)cc(-c2[nH]nc3ncc(-c4ccsc4)nc23)c1,28.2µM*,16.2%[87.6 µM],31.2,?
COc1ccc(-c2nccn3cc(C(=O)NCc4cccnc4)nc23)cc1,20µM*,36.5%,19.3,-21.6%
CCCCCn1nc(C(=O)N2CCC(n3c(=O)[nH]c4ccccc43)CC2)c2ccccc2c1=O,i,·,·,·
Cc1cc(CNC(=O)c2cc(-c3ccccc3C)cc3c2OCCN3C)no1,35.5µM*,-5.0%[87.6 µM],-17.5,-6.2%[87.6 µM]
CC1(COCC2CC2)COc2ccc(C(=O)NCc3cccc(F)c3)cc2N1 (centres undefined),39.8µM*,2.9%[87.6 µM],12.7,-10.8%[87.6 µM]
NC[C@@](O)(c1ccc(Cl)cc1)c1ccc(-c2cn[nH]c2)cc1,·,·,-7.8,23.8µM*
COCc1nc2nc(-c3ccccc3)c(-c3ccccc3OC)cc2n1C,?,-4.3%[87.6 µM],4.6,-0.2%[87.6 µM]
O=C(NCc1nnc2ccc(-c3ccc(F)cc3)nn12)c1cccc(C(F)(F)F)c1,28.2µM*,-5.1%,11.5,-14.1%
CCc1ccc2oc(C(=O)Nc3ccc(S(=O)(=O)Nc4cc(C)nc(C)n4)cc3)cc(=O)c2c1,i,·,·,·
Cc1ccc(C)c(C(=O)N2CCN(C(=O)c3nnn4c3COC(c3ccccc3)C4)CC2)c1 (centres undefined),i,9.0%,8.9,3.5%
CC1=C[C@@H](CN2CCN(c3cnccn3)CC2)[C@H](C(C)C)C[C@H]1Cc1nnc(-c2ccccc2)o1,28.2µM*,?,-16.3,?
CCC(C(=O)NCc1nnc2ccc(-c3ccc(OC)cc3)nn12)c1ccccc1 (centres undefined),25.1µM*,14.6%,10.0,1.5%
COc1ccc(S(=O)(=O)Nc2c(C)nc3nc[nH]n3c2=O)cc1,i,-4.6%,0.3,-2.2%
O=C(NCc1ccc(F)cc1)c1cc(Br)cn2ccnc12,31.6µM*,93.7%,9.7,4.8%
Cc1cc(C[C@@H]2COC[C@@H]2NC(=O)c2ccccc2-c2ccc(F)cc2)on1,i,6.0%,-14.5,-3.7%
Cc1cc(Nc2ccc(C)c(Cl)c2)n2nc(Cc3ccccc3)nc2n1,i,?,-5.1,3.4%
NC(=O)c1cccc(-c2cc3c(cn2)CN(Cc2ccccc2)CCN3)c1,31.6µM*,-5.9%[87.6 µM],8.2,-19.0%[87.6 µM]
O=C(c1ccccc1)N1CCCC2(CN[S+](=O)([O-])c3ccccc3N2)C1 (centres undefined),i,-1.0%,21.5,-3.4%
COc1ccc(-c2cc(C(=O)N3CCOCC3)c3c(C4CCCN4)nn(C)c3n2)cc1 (centres undefined),?,-9.8%,-2.1,2.3%
Cc1nc(CN2C[C@H](C(=O)N3CCN(c4ccccn4)CC3)C[C@@H]2c2ccc(F)cc2)cs1,28.2µM*,-29.0%,-2.9,-7.0%
COc1ccc(-c2nccc3c(=O)cc(-c4cccnc4)oc23)cc1OC,i,15.0%[87.6 µM],-16.2,-14.7%[87.6 µM]
COc1cc(Cl)ccc1C(=O)N1CC2CC(C1)[C@H]1CCCC(=O)N1C2 (some centres undefined),i,-8.2%,0.0,3.7%
SMILES,KDM5B inh,SNCA expr inh,IP6K1 inh,HEK293 viab
COC(=O)[C@@H]1Cc2c([nH]c3ccccc23)[C@H]2C[C@@H](NCCNC(C)=O)C[C@@H](c3ccccc3F)N21,?,24.5%,-12.2,3.7%
CCN1CCN(CCNC(=O)c2nnn3cc(-c4ccccc4)[nH]c(=O)c23)CC1,28.2µM*,0.1%,-13.7,-2.3%
COc1c(F)cc(CN(CCO)Cc2ccc(SC)cc2)cc1Cl,i,-0.2%,-5.6,-8.6%
OCc1ccc(-c2cc(-c3ccncc3)c3cncn3c2)cc1,?,-14.1%[87.6 µM],2.2,2.0%[87.6 µM]
CN(C)c1ncc2c(n1)C(C)(C(=O)Nc1ccncc1)CCC2 (centres undefined),31.6µM*,-11.7%[87.6 µM],8.0,4.7%[87.6 µM]
C=CCn1cc2c3c(cccc31)[C@H](CC(C)C)N[C@H](C(=O)NCCN(C)C)C2,31.6µM*,7.5%[87.6 µM],-6.4,-0.2%[87.6 µM]
CC(C)C[C@@H]1N[C@H](C(=O)NCCN(C)C)Cc2cn(CC3CC3)c3cccc1c23,28.2µM*,-42.6%[87.6 µM],11.8,?
C#CCNC(=O)C[C@@H]1CCN(C(=O)Nc2cccc(C(=O)OCC)c2)C[C@@H]1CC,15.8µM*,-8.5%[87.6 µM],-0.5,7.5%[87.6 µM]
O=C(Nc1ccccc1)N[C@H]1C[C@H]2C(=O)NC[C@@H](CCC(=O)N3CCN(c4ccccn4)CC3)N2C1,25.1µM*,6.0%,11.1,3.6%
CCOCC1(C)COc2ccc(C(=O)Nc3ccccn3)cc2N1 (centres undefined),31.6µM*,35.4%[87.6 µM],-4.2,1.3%[87.6 µM]
Cn1nc(C(C)(C)C)cc1C(=O)NNC(=O)c1ccc(C(F)(F)F)cc1,i,·,·,·
COc1ccc(CCNC(=O)c2cccnc2N2CC3CC(C2)[C@H]2CCCC(=O)N2C3)cc1OC (some centres undefined),?,6.4%,18.8,4.6%
O=C(Nc1ccn[nH]1)c1c(F)cccc1F,·,·,5.2,17.1%
O=C(c1cccc(F)c1)N1CCC2(CC1)CN(c1ccc(-c3ccccc3)cc1)C2,·,-7.1%,·,-3.0%
COc1ccc(-c2cc(N3CCCC(NC(=O)c4cccc5[nH]ccc45)C3)n[nH]2)cc1 (centres undefined),25.1µM*,6.1%,2.1,?
CN(C)C[C@@H]1CN(c2ccncn2)C[C@H]1NC(=O)NC1CCCCC1,i,3.7%,-2.4,12.4%
C#CCNC(=O)c1nc(C(C)(C)C)c2cnccn12,50.1µM*,-4.6%[87.6 µM],-15.0,3.4%[87.6 µM]
CCOC(=O)c1c(C)c(C(=O)NCc2ccc(OC)cc2)c(C)n1CC,i,?,2.0,11.4%
CCN1C(=O)c2ccccc2S(=O)c2ccc(C(=O)N3CCN(c4ccccc4)CC3)cc21 (centres undefined),i,8.7%,11.4,5.1%
Cc1nnc(-c2cc(-c3ccsc3)ccn2)n1C(C)C,i,16.1%[87.6 µM],-4.3,-8.0%[87.6 µM]
Cc1cc2cccc(-c3nc(C4CCOC4)no3)c2o1 (centres undefined),22.4µM*,?,7.5,?
COc1ccc(-c2[nH]nc3ncc(-c4cccnc4)nc23)cc1F,i,2.82µM*,-2.2,?
CCOc1ccc(CNC(=O)C2CCN(c3nc4ccccc4o3)CC2)cc1,i,·,·,·
Cc1ccccc1-c1cn[nH]c1C1CCN(C(=O)c2cnn3ccccc23)CC1,22.4µM*,-18.9%,5.2,-21.9%
Cc1c(CNC(=O)c2ccc3nc(-c4ccc(F)cc4)cn3c2)cnn1C,28.2µM*,50.4%,20.6,-1.1%
Cc1ccc(CN2CCN(C(=O)C3Cn4cccc4C(=O)N3Cc3cccnc3)CC2)cc1 (centres undefined),i,25.4%,-3.0,7.5%
O=C(Nc1ccc(Cl)cc1)c1nc2c(o1)CCN(Cc1cccc(F)c1F)CC2,35.5µM*,-33.8%[87.6 µM],0.9,-16.1%[87.6 µM]
CCc1nn2c(=O)cc(COC(=O)c3ccc(NC(=O)COc4ccc(C)cc4)cc3)nc2s1,?,-5.1%,-20.5,2.8%

# Bioassay records deposited in PubChem BioAssay by National Center for Advancing Translational Sciences (NCATS).
